Inconclusive results are not listed. For some assays here: Measured potencies and affinities stand elsewhere. Calls of active or inactive are those of the source. Unless noted, no stated cut-off is given here; in the data, active means fluorescence slope change above about 50%; inconclusive means mostly about 31% to 49%; inactive means weaker than that.

A short description of test [1]: suppressors of polyQ aggregation in yeast, 75Q-TubU reporter (AID 1593). To be noted: Yeast 75Q polyglutamine aggregation reporter.
Test [2] in a line: rescue of polyQ-huntingtin neuronal dysfunction in worms, whole organism, C. elegans mechanosensory neurons, N-terminal huntingtin (AID 1599). To be noted: touch response, stronger effect = higher value.
A short description of test [3]: inhibitors of mitochondrial cytochrome c release, biochemical, purified mitochondria (AID 1603).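 Further: mouse liver mitochondria challenged with calcium chloride; signal normalized to the plate average as 100%.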 The conditions noted are these: stronger effect = lower value.
A short description of test [4]: inhibitors of polyQ protein aggregation (AID 1604). To be noted: polyglutamine-induced protein aggregation inhibition assay; stronger effect = higher value; tested at 2.5 µM.
Test [5] can be described thus: enhancers of glutamate uptake in motor neurons, MN-1 cell line (AID 1612).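 Further: tested at 1 µM final; 0% = mean of DMSO vehicle wells on each plate; positive means more glutamate uptake than control and negative means less.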 The conditions noted are these: MN-1 motor neuron cells, stronger effect = higher value.
Test [6] in a line: suppressors of polyglutamine aggregation in yeast, 75Q-TubH (AID 1616). To be noted: S. cerevisiae 75Q-TubH polyglutamine aggregation suppression; stronger effect = higher value.
For test [7], the target named is ATP-dependent translocase ABCB1 (Homo sapiens) (UniProt P08183). As to the kind of experiment: MDR1 (ABCB1) efflux transporter inhibition, cell-based (AID 377). The conditions noted are these: MDR1-expressing cells, fluorescent substrate accumulation slope; stronger effect = higher value; concentration not given here.
Chain of ATP-dependent translocase ABCB1 (Homo sapiens) (P08183 whole entry, looked up): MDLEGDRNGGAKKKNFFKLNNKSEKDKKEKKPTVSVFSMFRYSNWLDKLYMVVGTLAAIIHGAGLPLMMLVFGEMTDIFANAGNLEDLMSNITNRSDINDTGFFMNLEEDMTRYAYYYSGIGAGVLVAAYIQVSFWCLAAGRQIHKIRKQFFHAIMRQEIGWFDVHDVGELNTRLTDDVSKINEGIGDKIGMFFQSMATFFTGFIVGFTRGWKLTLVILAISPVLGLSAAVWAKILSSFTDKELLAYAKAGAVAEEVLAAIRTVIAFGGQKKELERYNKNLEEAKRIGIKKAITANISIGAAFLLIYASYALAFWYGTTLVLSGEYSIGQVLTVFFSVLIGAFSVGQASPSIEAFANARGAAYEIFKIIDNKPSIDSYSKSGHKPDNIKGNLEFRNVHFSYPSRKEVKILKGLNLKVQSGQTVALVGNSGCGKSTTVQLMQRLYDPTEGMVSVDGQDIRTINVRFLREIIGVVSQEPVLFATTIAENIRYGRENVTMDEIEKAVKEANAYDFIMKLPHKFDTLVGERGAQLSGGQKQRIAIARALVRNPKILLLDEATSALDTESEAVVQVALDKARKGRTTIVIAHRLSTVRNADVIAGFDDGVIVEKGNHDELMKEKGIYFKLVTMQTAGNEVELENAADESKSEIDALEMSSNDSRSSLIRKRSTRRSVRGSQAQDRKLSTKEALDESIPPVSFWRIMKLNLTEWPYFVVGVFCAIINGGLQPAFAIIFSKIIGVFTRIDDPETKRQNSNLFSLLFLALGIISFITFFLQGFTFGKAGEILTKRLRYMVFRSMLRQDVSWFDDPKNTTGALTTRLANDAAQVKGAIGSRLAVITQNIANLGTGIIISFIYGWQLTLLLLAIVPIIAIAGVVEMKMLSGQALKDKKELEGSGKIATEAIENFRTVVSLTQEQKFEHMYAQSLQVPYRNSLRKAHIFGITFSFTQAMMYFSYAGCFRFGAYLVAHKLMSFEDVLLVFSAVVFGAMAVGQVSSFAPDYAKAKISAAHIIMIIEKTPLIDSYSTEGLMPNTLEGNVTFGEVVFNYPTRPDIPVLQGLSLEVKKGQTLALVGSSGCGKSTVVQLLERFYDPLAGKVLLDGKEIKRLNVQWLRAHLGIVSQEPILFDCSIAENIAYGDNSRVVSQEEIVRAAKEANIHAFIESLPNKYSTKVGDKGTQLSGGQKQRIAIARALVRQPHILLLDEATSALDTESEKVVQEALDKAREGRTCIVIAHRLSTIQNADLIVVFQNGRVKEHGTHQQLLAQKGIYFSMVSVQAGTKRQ
Test [8] addresses NAD(+) hydrolase SARM1 (Homo sapiens) (UniProt Q6SZW1). As to the kind of experiment: SARM1 TIR NADase inhibitors, cell lysate, NAD-Glo luminescence (AID 1508614;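 active means compound whose remaining NAD level is above about 45 nM, limit read from the data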). To be noted: SAM-TIR HEK293T lysate NADase, at 1 µM, stronger effect = higher value.

Chain of NAD(+) hydrolase SARM1 (Homo sapiens) (Q6SZW1 whole entry, looked up): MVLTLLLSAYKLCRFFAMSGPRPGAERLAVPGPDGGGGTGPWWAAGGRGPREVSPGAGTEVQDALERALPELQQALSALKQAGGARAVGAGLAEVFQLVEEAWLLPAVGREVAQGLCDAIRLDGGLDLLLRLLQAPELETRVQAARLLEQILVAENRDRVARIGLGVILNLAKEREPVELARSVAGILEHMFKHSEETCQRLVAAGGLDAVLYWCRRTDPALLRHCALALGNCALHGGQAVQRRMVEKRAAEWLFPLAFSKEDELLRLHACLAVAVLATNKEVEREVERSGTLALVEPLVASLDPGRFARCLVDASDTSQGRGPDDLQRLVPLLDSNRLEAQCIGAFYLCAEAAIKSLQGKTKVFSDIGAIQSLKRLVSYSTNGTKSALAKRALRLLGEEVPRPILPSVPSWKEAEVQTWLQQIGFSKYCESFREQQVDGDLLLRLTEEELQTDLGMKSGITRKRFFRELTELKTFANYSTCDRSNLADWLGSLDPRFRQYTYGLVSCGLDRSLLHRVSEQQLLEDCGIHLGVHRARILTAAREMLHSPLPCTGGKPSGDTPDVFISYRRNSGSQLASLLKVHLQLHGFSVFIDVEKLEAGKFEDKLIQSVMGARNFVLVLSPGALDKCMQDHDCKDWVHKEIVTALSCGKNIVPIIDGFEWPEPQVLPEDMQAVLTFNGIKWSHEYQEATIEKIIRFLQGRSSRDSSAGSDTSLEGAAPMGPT

In test [1], `N.N.O=C(O)C1(C(=O)O)CCC1.[Pt]` showed a score of 1.14. In test [2], this compound displayed a rescue above control of 12.6. The cytochrome c release ratio in test [3] amounted to 0.66. In test [4], this compound yielded an inhibition of aggregation of 37.7%. The glutamate uptake change in test [5] is -9.42%. For the same compound, in test [6], the aggregation suppression score stood at 1.13.

With `CN1CCc2cccc3c2[C@H]1Cc1ccc(O)c(O)c1-3`, in test [7], the fluorescence slope change is 65.8% (active). The remaining NAD in test [8] was 53 nM (active).

(Values after PubChem BioAssay.)
